# Assay outcomes as filed in PubChem.
# In the library only some 9.4% were active in any assay of this set; here they are far more common.
# HTT ATP protect = Huntington cell model cytoprotection by ATP luminescence; AID 1471; 0.14% of 230,000 active; Potency, µM (top dose mostly 56.4 µM), without a hit: cytoprotection (ATP increase), usual class: activators; PC12 HTT-Q103 induced, cytoprotection, ATP luminescence, 40 h; further: potency means the concentration at half of the fitted maximal effect; % of control where 0% means no effect; nearly all actives have a fitted effect of over 45% in size
#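 PC12 cells stably carrying ecdysone-inducible Htt exon 1 (Q103)–GFP were induced with 100 nM tebufenozide (final) alongside library compounds in a dose series. Cytoprotection was scored as retained ATP by ATPlite luminescence.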
# IMPase cell inh = cell-permeable inhibitors of inositol monophosphatase (IMPase) | P97697 | 120,000 tested, under 10 active | CHO-M1 cells, IP1 accumulation, HTRF TR-FRET ratio | inhibition (IP1 accumulation), % at 46.1 µM; active means well fitted curve in the direction sought with a large enough effect in the signal ratio, not every such curve was filed as active; inconclusive means small, poorly fitted or top-dose-only effect, or a change in a side signal; inactive means no such curve, though single readings can be large or run the other way; the % refers to the signal ratio;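 further: cells stimulated with carbachol in lithium chloride buffer; plate controls were DMSO basal wells for no effect and reference inhibitor wells for full effect; higher means more IMPase inhibition seen as more IP1 and lower FRET ratio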
# Target sequence (P97697 whole entry, looked up): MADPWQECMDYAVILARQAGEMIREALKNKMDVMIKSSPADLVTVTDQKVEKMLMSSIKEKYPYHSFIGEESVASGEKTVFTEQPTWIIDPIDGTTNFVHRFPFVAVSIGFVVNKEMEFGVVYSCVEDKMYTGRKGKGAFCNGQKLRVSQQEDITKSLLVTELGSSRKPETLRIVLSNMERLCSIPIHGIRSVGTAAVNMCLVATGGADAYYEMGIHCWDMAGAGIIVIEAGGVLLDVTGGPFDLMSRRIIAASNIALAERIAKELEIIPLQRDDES
#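 Seeded CHO-M1 cells were dosed with compound at up to 46 uM, stimulated with carbachol for 30 min, then lysed in IP-One detection reagents. Higher IP1 lowers the TR-FRET signal.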
# IMPase Li cell = membrane-permeable IMPase blocker, potentiated with lithium; 0.35% of 210,000 active; Potency, µM (highest dose often 59.4 µM), for the others: top-dose activity, negative = IMPase inhibition, actives largely listed as inhibitors; AID 1457; CHO-M1 cells, IP1 TR-FRET (IP-One), carbachol + lithium;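 further: IP1 builds up when IMPase is blocked and the TR-FRET signal falls; potency means the concentration at half of the fitted maximal effect; plate controls were basal vehicle for no effect and high inhibitor control for full effect; nearly all actives have a fitted effect of over 50% in size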
#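 CHO cells stably expressing M1 receptor (2000/well, cultured 16–30 h) treated 30 min at 37C with compound plus low lithium. Cytosolic IP1 by TR-FRET (665/620 ratio and 620 channel) after 10 min lysis; AC50 by Hill fit.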
# HTT aggregate = reduces HttQ103-GFP aggregates in PC12 cells. PC12 HttQ103-GFP aggregates, Acumen cytometry, 40 h. Potency, µM (titrated, usually from 46.1 µM), without a hit: at the top dose activity change, negative = inhibition, most hits filed as inhibitors. 1.1% of 220,000 active; further: potency means the concentration at half of the fitted maximal effect; on the % scale 0 is the no-effect control and ±100 the full control effect; nearly all actives have a fitted effect of over 60% in size
#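 Ecdysone-promoter PC12 model expressing HTT exon 1 Q103 fused to GFP, induced by tebufenozide at 100 nM final. Compounds titrated; aggregates sized 1–25 µm scored on a 488 nm laser cytometer.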
# ALDH1A1 inh = ALDH1A1 (human) enzyme inhibition; P00352; Purified ALDH1A1, NADH fluorescence, propionaldehyde substrate; Potency, µM (titrated, usually from 75.3 µM), without a hit: top-dose activity, negative = inhibition, usual class: inhibitors; 7.3% of 220,000 active; active means well fitted inhibition curve with a large enough effect, not every such curve was filed as active; inconclusive means small, poorly fitted or top-dose-only effect, or another doubt; inactive means no such curve, though single readings can be large or run the other way;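 further: potency means the concentration at half of the fitted maximal effect; plate controls were no enzyme wells and a reference inhibitor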
# Target sequence (P00352 whole entry, looked up): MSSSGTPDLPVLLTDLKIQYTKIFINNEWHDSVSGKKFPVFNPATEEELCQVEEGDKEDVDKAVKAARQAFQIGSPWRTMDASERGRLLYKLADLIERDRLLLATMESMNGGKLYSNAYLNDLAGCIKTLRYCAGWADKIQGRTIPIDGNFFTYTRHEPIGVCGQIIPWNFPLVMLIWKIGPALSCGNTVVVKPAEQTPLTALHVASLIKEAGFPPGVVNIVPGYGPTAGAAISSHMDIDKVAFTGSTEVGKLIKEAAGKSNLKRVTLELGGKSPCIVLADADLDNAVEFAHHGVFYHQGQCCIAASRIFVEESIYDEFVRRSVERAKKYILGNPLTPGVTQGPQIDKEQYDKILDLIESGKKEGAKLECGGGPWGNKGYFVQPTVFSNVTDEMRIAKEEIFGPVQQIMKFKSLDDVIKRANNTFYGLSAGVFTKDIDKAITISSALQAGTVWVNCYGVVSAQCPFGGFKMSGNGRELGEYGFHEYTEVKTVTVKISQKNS
# HPGD inh = blocks human HPGD enzyme activity | P15428 | purified HPGD, NADH fluorescence kinetic, PGE2 substrate | Potency, µM, for the others: top-dose activity change, negative = inhibition, actives largely listed as inhibitors | 4.3% of 150,000 active | AID 894; active means well fitted inhibition curve with a large enough effect, not every such curve was filed as active; inconclusive means small, poorly fitted or top-dose-only effect, or another doubt; inactive means no such curve, though single readings can be large or run the other way; further: potency means the concentration at half of the fitted maximal effect; on the % scale 0 is the no-effect control and ±100 the full control effect
#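 NADH formation kinetics: reaction with 30 uM PGE2 and 1 mM NAD+ (final), 20 nM enzyme, Tris-HCl pH 8 with Tween 20, after 15 min compound preincubation at room temperature. Fluorescence change, last versus first of five reads.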
# * = called active by the depositor; ? = inconclusive; nt = no result given; [ ] = another dose, or the depositor's remark. Unless noted, the call rests on the fitted dose curve; in most records, active means well fitted curve in the direction sought with a large enough effect; inconclusive means small, poorly fitted or top-dose-only effect, or another doubt; inactive means no such curve, though single readings can be large; an effect the other way counts as inactive or inconclusive.
SMILES,HTT ATP protect,IMPase cell inh,IMPase Li cell,HTT aggregate,ALDH1A1 inh,HPGD inh
C1CCc2nnc(-c3nnc4n3CCCCC4)n2CC1,29%[10 µM],1,31%[38.3 µM],-3%,6%,-8%
Cn1c(=O)[nH]c(=O)c2c1nc(SCCN1CCCCC1)n2Cc1ccccc1,-6%[10 µM],6,24%[38.3 µM],1%,?,25µM*
Cc1nc(SCC(=O)NC(=O)NCc2ccco2)nc(C)c1C,7%[10 µM],nt,-2%,-1%,-7%,nt
O=C1/C(=C/c2ccco2)Oc2c1ccc(O)c2CN1CCCCC1,nt,nt,3%,-24%,?,?
COc1cccc(CC(=O)Nc2nc3c(s2)C(=O)CC(C)(C)C3)c1,-13%,nt,?,-36%,1.3µM*,nt
Cc1[nH]n(-c2ccc(Br)cc2)c(=O)c1C=Nc1ccc(S(=O)(=O)Nc2nccs2)cc1,1%[10 µM],-5,31%,-1%,-11%,14µM*
CC(C)c1cc(NC(=O)CCl)on1,9%[10 µM],nt,10%,8%,1.6µM*,nt
CC(C)C[C@H](NC(=O)[C@@H](O)[C@@H](N)Cc1ccccc1)C(=O)O,?,-7,nt,nt,nt,nt
CCCOc1ccc(/C=C/C(=O)Nc2ccc([N+](=O)[O-])cc2)cc1,-8%,3,nt,9%,5%,nt
NS(=O)(=O)c1cccc(NC(=S)NCc2ccc3c(c2)OCO3)c1,nt,nt,1%,18%,?,nt
Cc1ccc(N2C(=O)C3C4C=CC(CNC(=S)Nc5ccc(Cl)cc5)(O4)C3C2=O)cc1 (stereo not drawn),14%[10 µM],nt,8%,-7%,0.32µM*,?
CC(C)Nc1nnc(SCC(=O)Nc2ccc3c(c2)C(=O)c2ccccc2C3=O)s1,nt,nt,12%,?,7.9µM*,-19%
Cc1ccc(N2C(=O)c3ccccc3C2Nc2cccnc2)nc1 (stereo not drawn),4%[10 µM],11,2%,-7%,-6%,-1%
O=C(COc1ccccc1-c1ccccc1)N/N=C/c1cccnc1,-26%,nt,-4%,-4%,-1%,nt
CCN(CC)CC(=O)Nc1ccc2c(c1)N(C(=O)CN(CC)CC)c1ccccc1CC2,-2%,8,38%[38.3 µM],2%,-3%,-7%
Cc1cc2nc(-c3ccc(NC(=O)c4ccc(OCC(C)C)cc4)cc3)oc2cc1C,nt,-13,nt,nt,nt,nt
OC(COC(c1ccc(Cl)cc1)c1ccc(Cl)cc1)CN1CCN(c2ccccn2)CC1 (stereo not drawn),17%[10 µM],nt,7%,32µM*,-14%,-18%
CCCCCCc1c(C[C@H](N)C(=O)O)o[nH]c1=O,-31%[1.9 µM],-13,13%,nt,4%,-3%
CCCCC[C@@H](O)[C@@H]1C(=O)O[C@@H](C)[C@@H](O)\C=C/C=C\C=C/C=C\C=C(\C)[C@H](O)C[C@H](O)C[C@H](O)C[C@H](O)C[C@H](O)C[C@H](O)C[C@@H]1O,-5%[10 µM],nt,nt,nt,nt,nt
O=C(Cn1ncc(Cl)c(Cl)c1=O)NCC1CCCCC1,nt,nt,-5%,?,22µM*,-8%
Cc1ccc(/C=N/NC(=O)CSc2nc3ccccc3s2)o1,0%[10 µM],nt,8%,-4%,11µM*,14µM*
O=C1c2ccccc2-c2ccc(N(Cc3ccc(Br)cc3)Cc3ccc(Br)cc3)cc21,-3%[10 µM],nt,2%,nt,1%[13.5 µM],-4%
S=C(NCCc1ccccc1)N1CCN(C(c2ccccc2)c2ccccc2)CC1,4%[10 µM],nt,0%,4%,?,-13%
C=CCNC(=O)/C(=C/c1cn(-c2ccccc2)nc1-c1cccc([N+](=O)[O-])c1)NC(=O)c1ccccc1,15%[10 µM],0,nt,32%,1µM*,nt
CC(C)c1ccc2oc(-c3ccc(Cl)c(NC(=O)Cc4ccccc4)c3)nc2c1,nt,-5,nt,nt,nt,nt
SMILES,HTT ATP protect,IMPase cell inh,IMPase Li cell,HTT aggregate,ALDH1A1 inh,HPGD inh
CC(C)CCn1c(CN2CCOCC2)nc2c1c(=O)n(C)c(=O)n2C,6%[10 µM],13,30%[38.3 µM],-4%,14µM*,-12%
COc1ccc(C(=O)NC(=S)N2CCCCC2)cc1,5%,-2,31%[38.3 µM],1%,16µM*,18µM*
CC(C)CC(=O)N1CC(C)N(C(=O)CC(C)C)CC1C (stereo not drawn),15%[10 µM],nt,1%,17%,0%,0%
O=C(Cc1ccc(Cl)cc1)Nc1cccc(S(=O)(=O)Nc2ccccc2F)c1,-5%[10 µM],nt,3%,-22%,4%,-6%
O=c1cc(-c2ccc(O)cc2)oc2ccc(O)cc12,-100%,nt,16%,-11%,4%,20µM*
CC(C)CCNC(=O)c1ccc(CSCc2cccc(F)c2)o1,-24%,-4,43%[38.3 µM],2%[9.22 µM],?,14µM*
CCn1c(SCC(=O)c2cc(OC)ccc2OC)nnc1C(C)C,-16%,2,30%[38.3 µM],-9%[9.22 µM],28µM*,-16%
O=C(NC1CCCCC1)C1c2ccccc2C(=O)N1Cc1ccc2c(c1)OCO2 (stereo not drawn),34%[10 µM],nt,4%,-9%,0%,nt
S=c1[nH]c2ccccc2s1,35%,nt,5%,nt,11µM*,25µM*
C=C(C)CSc1nc2sc3c(c2c(=O)n1-c1ccccc1)CCC(C)C3 (stereo not drawn),nt,-5,nt,nt,nt,nt
O=C(NCC1CCCO1)C1CCC(CNS(=O)(=O)c2ccccc2)CC1 (stereo not drawn),19%[10 µM],-4,14%[38.3 µM],-8%,14µM*,-9%
Nc1ncnc2nn([C@H]3O[C@@H](CO)[C@@H](O)[C@H]3O)nc12,-27%[10 µM],nt,7%,nt,3%[13.5 µM],-13%
O=C(/C=C/N1CCOCC1)c1cc2ccccc2o1,9%[10 µM],-14[1.84 µM],33%[38.3 µM],-6%,18µM*,-14%
O=C(NNC(=S)Nc1ccc(Br)cc1)c1ccc(N2CCOCC2)c([N+](=O)[O-])c1,7%[10 µM],-5,1%,21%,0.89µM*,35µM*
Cc1sc2nc3c(SC(C)C(=O)O)cc(C(=O)c4ccccc4O)cn3c(=O)c2c1C (stereo not drawn),-65%[10 µM],nt,-2%,?,8.9µM*,-21%
O=C(c1ccc(-c2ccccc2)cc1)N1CCCC1,-18%,6,16%[38.3 µM],3%,-15%,1.6µM*
O=C(/C=C/c1ccccc1)N1CCN(Cc2nc3ccccc3c(=O)[nH]2)CC1,-37%,3,4%[38.3 µM],-14%,?,32µM*
Cc1ccc(-n2nnnc2SCC(=O)NNC(=O)c2ccco2)cc1C,1%,-2,-12%[38.3 µM],8%,?,3%
Cc1cc(=O)oc2cc(OC(=O)CCN3C(=O)c4ccccc4C3=O)ccc12,-15%,-21,8.9µM*,0%,?,?
CCc1ccc(OCC(=O)Nc2ccc(-c3nc4ccccc4o3)c(O)c2)cc1,-26%,1,5.6µM*,0%,?,?
CC(=O)N1CCc2cc(S(=O)(=O)N3CCOCC3)ccc21,0%[10 µM],-2,7%[38.3 µM],-4%,8%,-4%
